Assay results taken from PubChem BioAssay.
Active and inactive are the calls of the source.

Key:
[1] = small-molecule microarray binders of probe aShh, primary screen, biochemical, biotinylated probe, 635/667 nm fluorescence (AID 1114); settings: higher = more signal;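 further: probe is biotin-labelled aShh protein from a stem cell growth factor screen; measures binding of labelled protein to compounds printed on the slide; score merges feature fluorescence at 667 nm with signal-to-noise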
[2] = small-molecule microarray binders of probe aNog, primary screen, biochemical, biotinylated probe, 635/667 nm fluorescence (AID 1115); settings: higher = more signal;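 further: probe is biotinylated aNog protein used at 0.15 µg/mL for 1 h at 4 C; z-score combines 667 nm fluorescence of each spot with its signal to noise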
[3] = molecular target: Torsin-1A-interacting protein 1 (Homo sapiens) (UniProt Q5JTV8); experiment: LAP1 binders from COS7 cell lysate, primary screen, small-molecule microarray, 635/667 nm fluorescence (AID 1116); settings: COS7-hLAP1 lysate binding, 635 nm fluorescence, higher = more signal
Albumin (Bos taurus) = Albumin (Bos taurus) (UniProt P02769); experiment: bovine serum albumin binders on microarray, profiling panel, artefact control for SMM control protein annotation, biochemical, small-molecule microarray, Alexa647 label, 635/667 nm fluorescence (AID 1118); settings: BSA-A647 binding, fluorescence 635 nm, higher = more signal;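 further: score merges 667 nm emission intensity and signal-to-noise per printed compound spot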
[4] = small-molecule microarray binders of probe aXIP, primary screen, biochemical, NeuroSMM set, 635/667 nm fluorescence (AID 1119); settings: higher = more signal, called active from +8 up or from −8 down;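 further: probe is the protein aXip251-270 applied at 1 µg/mL to compound-printed slides; binding of probe to printed compounds measured as 667 nm fluorescence plus signal to noise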
[5] = small-molecule binders of probe aNOTCH3, primary screen, biochemical, small-molecule microarray, 635/667 nm fluorescence (AID 1120); settings: higher = more signal;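 further: probe is a biotin-tagged antibody raised against NOTCH3 rather than NOTCH3 protein; score merges spot fluorescence near 667 nm with spot signal to noise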
[6] = small-molecule binders of probe aNOTCH2, primary screen, biochemical, small-molecule microarray, 635/667 nm fluorescence (AID 1121); settings: higher = more signal;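 further: score merges feature fluorescence read at 667 nm with its signal to noise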
[7] = molecular target: Carbonic anhydrase 2 (Homo sapiens) (UniProt P00918); experiment: CAII small-molecule binders, profiling panel, biochemical, small-molecule microarray, Alexa647-labelled CAII (AID 1122); settings: CAII-A647 binding fluorescence, higher = more signal
[8] = COS7 lysate on small-molecule microarray, probe aHis, 635 nm (AID 1123); settings: COS7 cell lysate, fluorescence, higher = more signal;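 further: z-score combines 667nm fluorescence intensity with signal-to-noise per printed compound spot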
[9] = compound binding in COS7 lysate, probe aLAP1, primary screen, cell lysate, small-molecule microarray (AID 1124); settings: probe aLAP1, fluorescence, higher = more signal;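 further: lysate comes from COS7 cells expressing LAP1 and is applied at 0.3 µg/mL; score merges spot fluorescence near 667 nm with signal-to-noise over triplicate slides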
Sam68 (KHDRBS1) = experiment: Sam68 small-molecule binders, primary screen, biochemical, small-molecule microarray, 635 nm fluorescence (AID 1125); settings: small-molecule microarray binding, higher = more signal;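 further: score merges 667 nm channel intensity with signal to noise over triplicate slides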
[10] = system: Chordin-like protein 2 (CHRDL2); experiment: CHRDL2 small-molecule binders, primary screen, biochemical, small-molecule microarray, 635 nm fluorescence (AID 1126); settings: small-molecule microarray binding, fluorescence 635 nm; higher = more signal;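 further: printed compound slides probed with Chrdl2 protein at 4 µg/mL for 1 h at 4 C; score merges 667 nm emission intensity with signal to noise over three replicate slides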
[11] = molecular target: Concanavalin-A (Canavalia ensiformis) (UniProt P02866); experiment: ConA small-molecule binders, primary screen, artefact control for SMM control protein annotation, biochemical, small-molecule microarray, Alexa647 label, 635 nm (AID 1127); settings: ConA-A647 binding fluorescence, higher = more signal;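 further: z combines 667 nm emission intensity with signal-to-noise across three replicate slides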
[12] = anti-His antibody binders, primary screen, artefact control for SMM control protein annotation, biochemical, small-molecule microarray, 635 nm fluorescence (AID 1128); settings: anti-His Alexa647 antibody binding, higher = more signal;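 further: score merges feature fluorescence with signal-to-noise for each printed compound spot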
[13] = system: Human papillomavirus type 1a E7 protein (residues 1-88); experiment: HPV1a E7 small-molecule binders, primary screen, biochemical, small-molecule microarray, residues 1-88, 635 nm (AID 1129); settings: small-molecule microarray binding, fluorescence 635 nm; higher = more signal
[14] = molecular target: Focal adhesion kinase 1 (Homo sapiens) (UniProt Q05397); experiment: small-molecule microarray binders of FAK, primary screen, biochemical, 635/667 nm fluorescence, BSA, DTT (AID 1130); settings: PTK2 binding, 635 nm fluorescence, higher = more signal;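 further: composite of spot emission at 667 nm and signal to noise over triplicate slides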
[15] = system: Fibrinogen (Alexa647-labelled); experiment: fibrinogen binders on compound microarrays, profiling panel, artefact control for SMM control-protein annotation, biochemical, small-molecule microarray, 635/667 nm fluorescence (AID 1131); settings: fibrinogen-A647 binding fluorescence, higher = more signal;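 further: z-score merges 667 nm fluorescence with per-spot signal-to-noise over triplicate slides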
[16] = molecular target: Follistatin (Homo sapiens) (UniProt P19883); experiment: follistatin binders on small-molecule microarrays, primary screen, biochemical, small-molecule microarray, 635/667 nm fluorescence (AID 1132); settings: FST binding, 635 nm fluorescence, higher = more signal
[17] = molecular target: Fibroblast growth factor 2 (Homo sapiens) (UniProt P09038); experiment: FGF2 binders on small-molecule microarrays, primary screen, biochemical, small-molecule microarray, 635/667 nm fluorescence (AID 1133); settings: small-molecule microarray binding, FGF2, fluorescence 635/667; higher = more signal
[18] = mitochondrial membrane potential change in A549 cells, profiling panel, cell-based, JC-1 fluorescence, basal, 24 h, 100 nL (AID 1138); settings: higher = more signal;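 further: A549 lung adenocarcinoma cells under basal conditions with no added stimulus; test concentration not given here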

Chain of Follistatin (Homo sapiens) (P19883 whole entry, looked up): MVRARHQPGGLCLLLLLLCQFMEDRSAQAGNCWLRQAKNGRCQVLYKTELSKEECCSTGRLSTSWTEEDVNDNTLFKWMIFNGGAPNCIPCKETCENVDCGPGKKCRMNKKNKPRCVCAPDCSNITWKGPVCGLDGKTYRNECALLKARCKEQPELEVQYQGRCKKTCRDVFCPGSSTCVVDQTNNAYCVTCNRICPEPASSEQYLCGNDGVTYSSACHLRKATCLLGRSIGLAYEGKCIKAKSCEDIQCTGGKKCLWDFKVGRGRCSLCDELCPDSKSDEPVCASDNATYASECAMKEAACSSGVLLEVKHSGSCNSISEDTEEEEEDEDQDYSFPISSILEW
Chain of Albumin (Bos taurus) (P02769 whole entry, looked up): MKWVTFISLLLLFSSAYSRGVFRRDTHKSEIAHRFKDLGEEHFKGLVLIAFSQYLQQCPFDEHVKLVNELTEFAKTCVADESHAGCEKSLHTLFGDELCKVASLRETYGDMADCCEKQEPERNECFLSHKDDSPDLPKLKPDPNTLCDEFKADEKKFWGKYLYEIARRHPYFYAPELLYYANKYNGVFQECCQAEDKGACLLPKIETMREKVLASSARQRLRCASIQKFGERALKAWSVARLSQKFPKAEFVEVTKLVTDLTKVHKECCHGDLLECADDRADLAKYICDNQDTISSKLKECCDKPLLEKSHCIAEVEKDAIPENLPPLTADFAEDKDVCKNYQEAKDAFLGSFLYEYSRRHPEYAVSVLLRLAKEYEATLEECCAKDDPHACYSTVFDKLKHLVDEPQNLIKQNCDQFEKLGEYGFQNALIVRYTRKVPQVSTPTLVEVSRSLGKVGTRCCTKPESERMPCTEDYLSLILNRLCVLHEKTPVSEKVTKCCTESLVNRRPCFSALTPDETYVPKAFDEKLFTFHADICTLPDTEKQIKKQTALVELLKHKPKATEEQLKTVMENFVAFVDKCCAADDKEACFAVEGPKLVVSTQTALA
Chain of Fibroblast growth factor 2 (Homo sapiens) (P09038 whole entry, looked up): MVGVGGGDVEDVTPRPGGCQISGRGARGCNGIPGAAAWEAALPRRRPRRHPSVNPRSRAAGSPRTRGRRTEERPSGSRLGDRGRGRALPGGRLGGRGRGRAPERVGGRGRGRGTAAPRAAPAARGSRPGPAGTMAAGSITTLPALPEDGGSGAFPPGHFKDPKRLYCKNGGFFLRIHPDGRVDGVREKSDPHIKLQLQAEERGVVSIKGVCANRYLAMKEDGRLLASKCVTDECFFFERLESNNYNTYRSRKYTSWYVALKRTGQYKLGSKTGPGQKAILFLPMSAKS
Chain of Torsin-1A-interacting protein 1 (Homo sapiens) (Q5JTV8 whole entry, looked up): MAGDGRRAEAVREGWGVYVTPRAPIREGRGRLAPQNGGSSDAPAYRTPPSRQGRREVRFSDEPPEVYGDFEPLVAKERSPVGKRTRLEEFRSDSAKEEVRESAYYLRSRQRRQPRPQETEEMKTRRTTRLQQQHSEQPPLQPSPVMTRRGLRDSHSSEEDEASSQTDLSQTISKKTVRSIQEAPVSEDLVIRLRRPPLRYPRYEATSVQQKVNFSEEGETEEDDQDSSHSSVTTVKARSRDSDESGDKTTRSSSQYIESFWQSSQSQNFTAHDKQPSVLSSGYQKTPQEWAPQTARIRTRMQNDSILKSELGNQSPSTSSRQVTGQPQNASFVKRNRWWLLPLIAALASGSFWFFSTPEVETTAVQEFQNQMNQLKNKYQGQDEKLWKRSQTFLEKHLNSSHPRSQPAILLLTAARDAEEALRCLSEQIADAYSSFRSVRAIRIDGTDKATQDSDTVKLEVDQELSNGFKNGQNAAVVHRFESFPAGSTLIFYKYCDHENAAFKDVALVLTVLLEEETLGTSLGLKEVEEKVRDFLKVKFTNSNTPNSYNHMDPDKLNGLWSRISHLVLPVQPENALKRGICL
Chain of Concanavalin-A (Canavalia ensiformis) (P02866 whole entry, looked up): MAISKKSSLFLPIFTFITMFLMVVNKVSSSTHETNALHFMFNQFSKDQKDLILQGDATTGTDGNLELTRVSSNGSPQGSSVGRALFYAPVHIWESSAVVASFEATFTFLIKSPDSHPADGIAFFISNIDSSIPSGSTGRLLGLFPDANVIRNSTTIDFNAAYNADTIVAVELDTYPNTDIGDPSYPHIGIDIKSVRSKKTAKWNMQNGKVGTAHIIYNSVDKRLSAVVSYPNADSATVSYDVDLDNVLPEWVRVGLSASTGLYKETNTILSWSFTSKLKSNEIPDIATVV
Chain of Focal adhesion kinase 1 (Homo sapiens) (Q05397 whole entry, looked up): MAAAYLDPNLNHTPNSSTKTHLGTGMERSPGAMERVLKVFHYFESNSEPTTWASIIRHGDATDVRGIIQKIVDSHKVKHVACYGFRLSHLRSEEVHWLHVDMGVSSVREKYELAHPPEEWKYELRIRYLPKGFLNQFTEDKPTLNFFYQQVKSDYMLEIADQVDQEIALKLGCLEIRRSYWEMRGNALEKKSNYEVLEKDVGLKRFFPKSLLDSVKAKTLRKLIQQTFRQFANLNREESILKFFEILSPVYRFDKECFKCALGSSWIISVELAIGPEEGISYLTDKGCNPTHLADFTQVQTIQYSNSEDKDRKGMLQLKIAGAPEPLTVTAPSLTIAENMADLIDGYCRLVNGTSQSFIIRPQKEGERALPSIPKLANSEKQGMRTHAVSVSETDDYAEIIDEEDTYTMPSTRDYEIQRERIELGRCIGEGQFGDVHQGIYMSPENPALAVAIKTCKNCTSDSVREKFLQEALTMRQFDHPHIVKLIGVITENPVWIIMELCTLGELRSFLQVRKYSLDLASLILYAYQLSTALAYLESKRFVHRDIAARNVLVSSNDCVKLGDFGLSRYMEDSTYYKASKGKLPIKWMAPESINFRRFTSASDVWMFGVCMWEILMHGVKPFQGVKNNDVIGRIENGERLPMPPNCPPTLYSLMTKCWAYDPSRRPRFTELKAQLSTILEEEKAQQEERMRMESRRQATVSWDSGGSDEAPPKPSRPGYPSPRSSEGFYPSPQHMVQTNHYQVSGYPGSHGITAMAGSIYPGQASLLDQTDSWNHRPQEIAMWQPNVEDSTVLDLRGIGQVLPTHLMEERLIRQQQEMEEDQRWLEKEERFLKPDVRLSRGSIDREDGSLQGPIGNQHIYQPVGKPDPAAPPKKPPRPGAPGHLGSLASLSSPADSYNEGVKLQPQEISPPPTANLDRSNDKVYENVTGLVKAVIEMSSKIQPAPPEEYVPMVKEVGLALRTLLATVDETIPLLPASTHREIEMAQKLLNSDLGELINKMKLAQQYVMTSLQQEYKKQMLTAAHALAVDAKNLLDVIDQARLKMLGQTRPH

Compound | composite z-score [1] | composite z-score [2] | composite z-score [3] | composite z-score (Albumin (Bos taurus)) | composite Z-score [4] | composite z-score [5] | composite z-score [6] | composite z-score [7] | composite z-score [8] | composite z-score [9] | composite z-score (Sam68 (KHDRBS1)) | composite z-score [10] | composite z-score [11] | composite z-score [12] | composite z-score [13] | composite z-score [14] | composite z-score [15] | composite z-score [16] | composite z-score [17] | z-score [18]
C=CC[C@@H](OC(=O)Nc1ccc(SC)cc1)c1ccc(OCCO)cc1 | 0.358 | 0.133 | 1.01 | -0.733 | 0.667 (inactive) | -0.267 | -0.179 | 0.758 | 1.99 | 0.105 | 0.655 | -2.01 | -0.264 | 2.42 | -0.0392 | -0.783 | -1.58 | -1.15 | -0.991 | 0.844
CC(C)CNC(=O)[C@@H]1c2ccccc2C(=O)N(Cc2ccc(OC(F)(F)F)cc2)[C@H]1c1ccc(CO)cc1 | -0.0234 | 0.327 | 1.69 | 0.0335 | 0.465 (inactive) | 0.0813 | 0.0081 | 0.572 | 2.36 | 0.0712 | 1.3 | -0.0181 | 1.07 | 1.31 | 1.19 | 1.04 | 0.647 | 1.34 | 1.09 | 0.71
COc1ccc(CCNC(=O)[C@@]2(Sc3ccc(C)cc3)CC(=O)N(Cc3ccccc3)[C@@H]2c2ccc(CO)cc2I)cc1 | -0.596 | 0.0805 | -0.72 | -0.605 | -0.224 (inactive) | -0.289 | -0.2 | 0.377 | 0.666 | 2.03 | 0.247 | -0.974 | 0.508 | 1.06 | 0.408 | 0.0363 | -0.718 | -0.168 | -0.662 | 2.51
CC(C)N1CC=CC23O[C@@H]4/C=C\CCCOC(=O)C4[C@H]2C(=O)N(CCCO)[C@@H]3C1=O (stereo not given in full) | -0.0959 | 0.0824 | -0.0239 | -1.17 | 1.73 (inactive) | -0.249 | -0.125 | 0.962 | -0.0009 | -0.745 | -0.594 | -1.72 | -0.564 | -0.936 | -1.26 | -0.134 | -1.72 | -0.995 | -1.23 | 1.25
O=C1N(CCS(=O)(=O)c2ccccc2)Cc2ccccc2[C@@H]2OC(c3ccc(OCCCO)cc3)=N[C@]12Cc1ccccc1 | 0.191 | 0.998 | 1.16 | -0.0444 | 1.83 (inactive) | 0.165 | 0.0042 | 0.742 | 2.84 | 0.599 | 1.29 | 0.286 | 1.13 | 3.33 | 1.27 | 0.526 | 0.988 | 1.34 | 1.68 | -0.0106
C=CCN1C(=O)[C@@]2(O[C@@H](CCO)[C@H]([Si](C)(C)c3ccc(OC)cc3)[C@H]2C)c2cc(N3C(=O)c4cccc5cccc3c45)ccc21 | 0.123 | 0.272 | 0.201 | 0.691 | -0.159 (inactive) | 0.0425 | -0.0956 | 0.355 | 0.964 | 1.13 | 0.897 | -0.487 | 1.06 | 2.09 | 1 | 0.617 | 0.302 | -0.233 | -0.145 | -0.456
COc1ccc([Si](C)(C)[C@@H]2[C@@H](CCn3cc([C@H](O)c4ccccc4)nn3)O[C@]3(C(=O)N(C)c4c(Br)cc(C)cc43)[C@H]2C)cc1 | -0.0991 | -0.169 | 0.184 | -0.0364 | 0.62 (inactive) | -0.129 | -0.118 | -0.273 | -0.525 | -0.129 | -0.849 | -0.254 | -0.679 | 0.18 | -0.773 | -0.501 | -0.59 | 1.19 | 1.44 | 0.517
C=CCNC(=O)[C@@H]1[C@H]2C(=O)O[C@H](c3ccccc3)[C@H](c3ccccc3)N2[C@H](c2ccc(O)cc2)[C@@]12C(=O)Nc1ccc(C#Cc3ccc(OC)cc3)cc12 | 1.03 | -0.274 | 1.02 | 0.29 | 0.422 (inactive) | 0.0563 | -0.0451 | 0.31 | 0.928 | 0.482 | 1.32 | -0.0134 | 1.12 | 1.11 | 1.2 | 0.552 | 0.924 | 1.03 | 0.363 | -1.18
